Source: PubChem (National Center for Advancing Translational Sciences (NCATS))
ALOX12 inhib: blocks human 12-lipoxygenase activity. P18054. purified 12-hLO, xylenol orange hydroperoxide absorbance. Potency, µM (top dose mostly 57.1 µM), inactives show top-dose activity change, negative = inhibition, actives largely listed as inhibitors. hit rate 0.12% among 150,000. AID 1452; active = well fitted inhibition curve with a large enough effect; inconclusive = small, poorly fitted or top-dose-only effect; note: potency is the fitted concentration of half-maximal effect; nearly all actives have a fitted effect of over 55% in size
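Hydroperoxide formation by human 12-lipoxygenase from 40 uM arachidonic acid was followed colorimetrically via ferric-xylenol orange complex, using the 573/405 nm absorbance ratio. Enzyme concentration was 150 nM, with 30 min reaction at room temperature.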
Lamin A splicing: modulators of lamin A splicing | hit rate 0.01% among 200,000 | HeLa LMNA splicing GFP/RFP minigene ratio, 48 h | AID 1487 | Potency, µM (doses to about 46.1 µM), for the others: at the highest dose ratio change, negative = inhibition, hits mostly inhibitors; active = well fitted inhibition curve with a large enough effect in the signal ratio, with a control signal flat, not every such curve was filed as active; inconclusive = small, poorly fitted or top-dose-only effect, or effect the other way, or a change in a side signal; the % refers to the signal ratio; note: potency is the fitted concentration of half-maximal effect
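Read-out is the ratio of GFP to DsRed2 object intensity, acquired by 488 nm laser-scanning cytometry on HeLa lamin A-EGFP minigene reporter cells. Compound incubation 48 hrs at 37 °C in Opti-MEM with 2% FBS; DMSO 0.5% final.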
HPGD inh: inhibitors of human 15-hydroxyprostaglandin dehydrogenase (HPGD) | Potency, µM, for the others: top-dose activity change, negative = inhibition, hits mostly inhibitors | hit rate 4.3% among 150,000 | purified HPGD, NADH fluorescence kinetic, PGE2 substrate | AID 894; note: potency is the fitted concentration of half-maximal effect
Target sequence (P15428 whole entry, looked up): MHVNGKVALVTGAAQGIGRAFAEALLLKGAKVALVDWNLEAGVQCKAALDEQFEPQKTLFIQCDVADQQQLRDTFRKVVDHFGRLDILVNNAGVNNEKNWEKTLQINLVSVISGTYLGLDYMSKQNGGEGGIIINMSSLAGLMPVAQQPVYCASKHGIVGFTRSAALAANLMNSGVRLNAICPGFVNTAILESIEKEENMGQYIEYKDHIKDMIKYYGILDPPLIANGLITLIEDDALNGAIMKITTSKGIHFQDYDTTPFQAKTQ
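NADH formation kinetics: reaction with 30 uM PGE2 and 1 mM NAD+ (final), 20 nM enzyme, Tris-HCl pH 8 with Tween 20, after 15 min compound preincubation at room temperature. Fluorescence change, last versus first of five reads.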
PNC inhibitor: perinucleolar compartment assembly inhibition. PC3M PTB-GFP, PNC prevalence imaging, 16 h; hits give low values. activity change (PNC), negative = inhibition, % at 10 µM. hit rate 3.1% among 140,000. AID 2417;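 active = readout at or below -70, meaning at least 70% loss of cells showing the perinucleolar compartment, a nuclear body marking cancer cells; inconclusive = readout between -30 and a set limit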;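 note: plate controls were DMSO wells for no effect and camptothecin positive control wells for full effect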
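PC3M cells stably expressing PTB-GFP, 750–1000 cells/well, treated 16 h at 37 °C with compound (23 nl of library stock), in duplicate. After paraformaldehyde fixation and Hoechst stain, imaged at 20x; PNC prevalence scored by image analysis.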
ALDH1A1 inh: ALDH1A1 (human) enzyme inhibition. Purified ALDH1A1, NADH fluorescence, propionaldehyde substrate. hit rate 7.3% among 220,000. Potency, µM (doses to about 75.3 µM), for the others: top-dose activity, negative = inhibition, actives largely listed as inhibitors. P00352;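 note: potency is the fitted concentration of half-maximal effect; plate controls were no enzyme wells and a reference inhibitor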
Target sequence (P00352 whole entry, looked up): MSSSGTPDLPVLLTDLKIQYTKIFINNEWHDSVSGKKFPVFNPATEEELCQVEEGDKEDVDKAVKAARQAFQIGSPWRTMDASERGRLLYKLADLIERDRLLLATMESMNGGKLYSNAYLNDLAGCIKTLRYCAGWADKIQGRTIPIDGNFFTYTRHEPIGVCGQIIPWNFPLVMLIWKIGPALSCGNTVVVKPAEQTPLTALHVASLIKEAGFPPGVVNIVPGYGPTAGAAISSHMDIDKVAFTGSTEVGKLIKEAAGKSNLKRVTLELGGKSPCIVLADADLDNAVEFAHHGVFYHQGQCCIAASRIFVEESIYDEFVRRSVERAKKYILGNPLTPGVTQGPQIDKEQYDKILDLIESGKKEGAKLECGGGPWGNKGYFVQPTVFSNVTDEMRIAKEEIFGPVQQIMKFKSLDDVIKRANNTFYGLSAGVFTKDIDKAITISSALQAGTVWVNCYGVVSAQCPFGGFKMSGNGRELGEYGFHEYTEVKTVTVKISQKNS
* hit, by the source's call; ? = inconclusive; . = not tested or not shown; ! = not active in a repeat; [ ] = another dose, or the depositor's remark. In the library only some 10% were active in any assay of this set; here they are far more common. Unless noted, calls come from the whole dose curve; as a rule, active = well fitted inhibition curve with a large enough effect (not every such curve was filed as active); inconclusive = small, poorly fitted or top-dose-only effect, or another doubt; inactive = no such curve, though single readings can be large or run the other way. Unless noted, % is set by controls: 0 for no effect and ±100 for the full control effect.

SMILES	ALOX12 inhib	Lamin A splicing	HPGD inh	PNC inhibitor	ALDH1A1 inh
CSc1nnc(Cn2c(=O)sc3ccccc32)n1-c1ccccc1	0%	0%	-11%	-106*	0%
COc1ccc(Br)cc1C(=O)Nc1ccc(C(=O)NCC(C)C)cc1	.	-10%[46 µM]	.	.	?
CC(/C=C/C(=O)NO)=C\[C@@H](C)C(=O)c1ccc(N(C)C)cc1	1%[0.00818 µM]	.	-22%	.	28µM*!
CCc1ccc2nc(Nc3ccc(OC)cc3OC)c(C#N)cc2c1	.	8%[46 µM]	.	.	9%
CCC(=O)NC(=S)Nc1cccc(C(C)=O)c1	-4%	1%	-15%	-10	8%
COc1ccc(CCNC(=O)CSc2nnnn2-c2ccccc2)cc1	-6%	-5%	-5%	19	1.6µM*
O=C(O)CSc1nnnn1C1CCCCC1	.	.	.	.	-5%
O=C(NCC1CCCO1)C(c1cccs1)N(Cc1ccccc1Cl)C(=O)c1ccc(-c2ccccc2)[nH]1 (stereo unspecified)	1%	?	-21%	-3	-12%
COc1ccc(C(O)CNc2ccc(C)cc2)cc1 (stereo unspecified)	-2%	0%	-11%	-5	20µM*
Cc1ccc(S(=O)(=O)Nc2ccc(C(=O)OCC(=O)N(CCC#N)c3ccccc3)cc2)cc1C	-1%	-21%	-5%	-87*	-14%
Cc1ccc(SCCNC(=O)/C=C/c2ccc(Cl)cc2)cc1	-5%	-12%	-13%	-24	-14%
NC(=O)c1sc(=S)n(-c2ccc(Br)cc2)c1N	-2%	-2%	-29%	4	0%
COCC(=O)Nc1nnc(C2CCCCC2)s1	15%	-2%	-14%	?	?
Cc1ccccc1-c1nc(NCc2cccnc2)c2ccccc2n1	0%	-4%	-24%	.	22µM*
O=C(O)Cn1cc(/C=C2\SC(=O)N(c3ccccc3)C2=O)c2ccccc21	.	?	.	.	22µM*
O=C(CSc1ncnc2ccccc12)N1CCCC1	12%	-29%	-17%	-8	-6%
S=c1[nH]nc(Nc2cccc(Cl)c2)s1	.	.	.	.	2.5µM*
C=CCn1c(C)c(C(C)=O)cc(NC(=O)c2ccccc2)c1=O	.	4%[46 µM]	.	.	?
O=C(/C=C/c1ccccc1)c1ccccc1	-3%	?	-23%	20	-13%
CC(=O)c1ccc(OC(C)C)c(CSc2nc(O)cc(=O)[nH]2)c1	-25%	17%	3.5µM*	13	?
COc1ccc(C(=O)NC(=S)Nc2ccc(S(N)(=O)=O)cc2)cc1	.	.	.	.	29%
Cc1c(C)c2c(c(C)c1O)CC[C@@](C)(CCC[C@@H](C)CCC[C@@H](C)CCCC(C)C)O2	1%[0.00818 µM]	?	-11%	.	7%
C=CCOC(=O)C1=C(C)OC(N)=C(C#N)C1c1ccc2c(c1)OCO2 (stereo unspecified)	-29%	6%	?	39	?
CCCCCCOc1ccc(N2C(=O)CC(N(CCc3ccc(S(N)(=O)=O)cc3)C(C)=O)C2=O)cc1 (stereo unspecified)	.	.	.	.	-9%
CN(C)c1nc(C(=O)NN)nc(N(C)C)n1	5%	-5%	-6%	-25	13µM*
SMILES	ALOX12 inhib	Lamin A splicing	HPGD inh	PNC inhibitor	ALDH1A1 inh
CCCn1c(-c2ccc(F)cc2)nc2c(NC3CCN(Cc4ccccc4)CC3)nc(C)nc21	-8%	.	?	.	?
CN1CCN(NC(=O)CSc2ccc(Cl)cc2Cl)CC1	.	7%[46 µM]	.	.	5%
O=C(/C=C/c1ccccc1Cl)N(Cc1ccccc1)C1CCS(=O)(=O)C1 (stereo unspecified)	-1%	-8%	-8%	-21	11µM*
COc1ccc(S(=O)(=O)N(C)c2ccc(C(=O)NCCC(C)C)cc2)cc1	-18%	-2%	2µM*	-23	-16%
CC(C)Sc1nc2c(c(=O)n(C)c(=O)n2C)n1Cc1ccc(Cl)cc1	0%	7%	-9%	-10	8.9µM*
O=C(O)CN(c1ccc(F)cc1)S(=O)(=O)c1ccc2c(c1)OCCO2	3%	1%	-4%	27	6%
CCCCCCCN1C2=NCCN2c2ccccc21	.	.	.	.	-6%
COc1ccccc1NC(=O)CSC1=Nc2ccccc2C2=NC(CC(=O)NCc3ccco3)C(=O)N12 (stereo unspecified)	.	-4%[46 µM]	.	.	.
COc1cc(/C=N/NC(=O)c2cccc(NC(=O)c3ccccc3Cl)c2)ccc1O	.	.	.	.	13µM*
COc1ccc(OCC(=O)NNC(=O)c2cccs2)cc1	6%	15%	-4%	53	6%
CCOC(=O)c1[nH]nc(-c2c(O)cc(C)cc2O)c1-c1csc(C)n1	-6%	6%	-8%	38	14%
Cc1cc(C)c(OCC(=O)Nc2nnn(C)n2)c(Br)c1	5%	-15%	-12%	-100*	-1%
O=C(Cn1cc(C(=S)N2CCOCC2)c2ccccc21)N1CCOCC1	-4%	3%	-6%	-19	2%
COCCNC(=O)CCCn1c(=O)c2cc(OC)c(OC)cc2n(CC(=O)c2cccc(OC)c2)c1=O	.	.	.	.	-11%
CCOC(=O)c1cc(-c2ccc(N)cc2)sc1N	-11%	?	-8%	38	28µM*
COC(=O)C(Sc1nc(C)cc(C)c1C#N)c1ccccc1 (stereo unspecified)	-11%	-3%	-6%	61	5%
Cc1nc(NCC2CCCO2)c2nnn(Cc3ccccc3)c2n1 (stereo unspecified)	-3%	?	-27%	15	22µM*
S=c1[nH]nc(Nc2ccccc2Cl)s1	.	-5%[46 µM]	.	.	1.4µM*
CC(C)(C)n1nnnc1C(c1cccnc1)N1CCN(C2CCCCC2)CC1 (stereo unspecified)	-1%	4%	-4%	-84*	5%
O=c1cc(-c2ccco2)nc(-c2cccs2)o1	-2%	-4%	-18%	-9	14µM*
Cc1sc2nc(SCC(=O)N(C)C)[nH]c(=O)c2c1C	0%	-2%	-29%	41	-2%
CC(C)[C@H](N)c1nnc(SCC(=O)c2ccc(Cl)cc2)o1	-8%	-2%	-15%	-23	3%
CC1CC(C)(C)NCc2ccccc21 (stereo unspecified)	-5%	-4%	.	4	0.56µM*
C=CCOC(=O)/C(=C/c1ccco1)NC(=O)/C=C/c1ccccc1	-18%	2%	-29%	0	16µM*
Cc1ccccc1C(=O)c1c[nH]c(C(=O)NCCc2ccccn2)c1	.	-10%[46 µM]	.	.	22µM*
O=C(O)/C=C\c1ccccc1Oc1cccc(Cl)c1	.	?	.	.	0%
